Calls of active or inactive are those of the source. The calls were made as follows: active = hit-call score of the fitted dose curve at least 0.9, where 1 is the maximum; inactive = score below 0.9.
Tests used:
[1] = ATG_CRE_CIS: Attagene CIS-FACTORIAL HepG2 Assay for human cAMP Responsive Element (CRE) binding protein 3 (AID 2282926); conditions: HepG2 CRE cis-reporter, Attagene multiplexed mRNA; actives raise or lower the signal
Method in brief: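 HepG2 cells transiently transfected with cis-element-driven multiple reporter transcription units; CRE reporter mRNA measured 24 h after dosing by RT-PCR, 6-FAM labelling, HpaI digestion and capillary electrophoresis. Bidirectional fit versus DMSO baseline.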

[2] = molecular target: CCAAT/enhancer-binding protein beta (Homo sapiens) (UniProt P17676); assay: ATG_C_EBP_CIS: Attagene CIS-FACTORIAL HepG2 Assay for human CCAAT/Enhancer Binding Protein (C/EBP) beta (AID 2282927); conditions: HepG2 Attagene cis-factorial transcription factor reporter; actives raise or lower the signal
CCAAT/enhancer-binding protein beta (Homo sapiens), sequence (P17676 whole entry, looked up, the tested form may be a part): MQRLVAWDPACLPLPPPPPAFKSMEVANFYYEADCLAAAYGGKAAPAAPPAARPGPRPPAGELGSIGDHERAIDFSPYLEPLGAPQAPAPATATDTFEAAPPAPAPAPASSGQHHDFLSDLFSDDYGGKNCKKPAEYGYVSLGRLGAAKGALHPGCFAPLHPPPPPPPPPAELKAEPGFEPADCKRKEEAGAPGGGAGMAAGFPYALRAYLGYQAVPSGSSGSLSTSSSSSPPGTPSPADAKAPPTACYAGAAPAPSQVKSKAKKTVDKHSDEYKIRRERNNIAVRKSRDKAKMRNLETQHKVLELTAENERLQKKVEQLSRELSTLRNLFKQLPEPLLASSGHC
Method in brief: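 Chemical-treated HepG2 cells (24 h) bearing cis-regulated reporter constructs were processed for total RNA, then reverse transcription, PCR amplification, fluorescent primer extension and fragment analysis; gain- and loss-of-signal were fitted against DMSO.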

[3] = ATG_CMV_CIS: Attagene CIS-FACTORIAL HepG2 Assay for human CMV (Internal Marker) (AID 2282928); conditions: HepG2 CMV promoter reporter, transcription factor profiling; actives raise or lower the signal;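 also: endpoint acts as a background internal control marker rather than a target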
Method in brief: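 CMV internal-marker background readout in transiently transfected HepG2 cells bearing cis-regulated reporter units. Reporter mRNA is measured 24 h after dosing by RT-PCR and capillary electrophoresis, with bidirectional fitting against DMSO.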

[4] = ATG_DR4_LXR_CIS: Attagene CIS-FACTORIAL HepG2 Assay for human Liver X Receptor (LXR), DR4 submotif (AID 2282929); conditions: HepG2 Attagene DR4 cis-reporter, mRNA transcription; actives raise or lower the signal
Method in brief: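 Endogenous factor activity at a DR4 cis-element is read as reporter mRNA in transiently transfected HepG2 cells. Exposure lasts 24 h; transcripts are amplified, fluorescently labelled and sized by capillary electrophoresis, with DMSO as baseline.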

[5] = ATG_AP_1_CIS: Attagene CIS-FACTORIAL HepG2 Assay for human Activator Protein 1 (AP-1) (AID 2282931); conditions: HepG2 Attagene cis-factorial AP-1 reporter mRNA; actives raise or lower the signal
Method in brief: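 Fluorescence of labelled PCR fragments separated by capillary electrophoresis gives reporter mRNA levels. HepG2 with transfected cis-regulated reporter units, 24 h exposure; DMSO serves as baseline for bidirectional curve fits.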

[6] = ATG_AP_2_CIS: Attagene CIS-FACTORIAL HepG2 Assay for human Activator Protein 2 (AP-2) (AID 2282932); conditions: HepG2 AP-2 cis-reporter, Attagene transcription factor profiling; actives raise or lower the signal
Method in brief: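 HepG2 cells were transiently transfected with multiple cis-promoter reporter transcription units and dosed for 24 h. Reporter mRNA was measured by RT-PCR with capillary electrophoresis fluorescence; bidirectional fits relative to DMSO baseline.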

[7] = ATG_BRE_CIS: Attagene CIS-FACTORIAL HepG2 Assay for human Bone Morphogenetic Protein (BMP) Response Element (BRE) (AID 2282933); conditions: HepG2 BMP response element reporter, Attagene transcription factor profiling; actives raise or lower the signal
Method in brief: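 Transient MRTU transfection of human HepG2 liver cells; 24 h compound treatment; total RNA isolated, reverse-transcribed, PCR-amplified, 6-FAM labelled, HpaI-cut, capillary electrophoresis. DMSO = negative control/baseline, bidirectional fit.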

[8] = molecular target: Retinoic acid receptor alpha (Homo sapiens) (UniProt P10276); assay: ATG_DR5_RAR_CIS: Attagene CIS-FACTORIAL HepG2 Assay for human Retinoic Acid Receptor Alpha (RARE), DR5 submotif (AID 2282934); conditions: HepG2 Attagene cis-factorial RARE DR5 reporter, mRNA; actives raise or lower the signal;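 as to AC50: reporter responds to endogenous RAR alpha beta and gamma in HepG2 not RARA alone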
Retinoic acid receptor alpha (Homo sapiens), sequence (P10276 whole entry, looked up): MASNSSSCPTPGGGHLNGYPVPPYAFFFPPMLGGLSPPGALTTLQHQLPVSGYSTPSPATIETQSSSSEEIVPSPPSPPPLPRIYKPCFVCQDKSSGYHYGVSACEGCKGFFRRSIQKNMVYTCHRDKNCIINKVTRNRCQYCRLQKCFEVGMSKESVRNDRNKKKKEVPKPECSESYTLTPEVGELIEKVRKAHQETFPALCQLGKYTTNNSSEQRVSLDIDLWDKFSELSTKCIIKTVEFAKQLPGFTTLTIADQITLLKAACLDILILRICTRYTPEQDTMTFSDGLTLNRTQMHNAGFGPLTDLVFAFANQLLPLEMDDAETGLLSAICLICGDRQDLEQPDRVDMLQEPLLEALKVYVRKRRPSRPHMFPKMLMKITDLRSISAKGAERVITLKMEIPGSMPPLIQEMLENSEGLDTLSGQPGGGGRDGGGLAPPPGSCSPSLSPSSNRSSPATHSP
Method in brief: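 Transfected HepG2 reporter cells are exposed to chemicals for 24 h. Then RNA is extracted and the DR5 element reporter transcript is measured by RT-PCR and capillary electrophoresis, with bidirectional curve fitting relative to DMSO.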

[9] = molecular target: Transcription factor E2F1 (Homo sapiens) (UniProt Q01094); assay: ATG_E2F_CIS: Attagene CIS-FACTORIAL HepG2 Assay for human E2F Transcription Factor 1 (AID 2282935); conditions: HepG2 Attagene cis-reporter, E2F reporter RNA transcripts; actives raise or lower the signal
Transcription factor E2F1 (Homo sapiens), sequence (Q01094 whole entry, looked up): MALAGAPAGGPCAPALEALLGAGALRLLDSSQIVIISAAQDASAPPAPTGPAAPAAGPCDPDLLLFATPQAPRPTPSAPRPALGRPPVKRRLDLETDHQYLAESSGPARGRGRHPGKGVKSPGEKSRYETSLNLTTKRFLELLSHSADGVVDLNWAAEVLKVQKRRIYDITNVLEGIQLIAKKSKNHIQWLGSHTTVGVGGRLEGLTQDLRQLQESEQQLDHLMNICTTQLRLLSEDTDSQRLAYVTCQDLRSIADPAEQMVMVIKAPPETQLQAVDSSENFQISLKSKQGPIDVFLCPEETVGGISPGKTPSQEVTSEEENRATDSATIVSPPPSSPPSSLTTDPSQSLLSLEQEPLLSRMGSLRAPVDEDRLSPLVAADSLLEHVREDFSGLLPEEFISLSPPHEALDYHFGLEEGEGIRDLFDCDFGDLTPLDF
Method in brief: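 HepG2 cells transiently transfected with multiplexed cis-element reporter units, dosed for 24 h. Reporter mRNA measured by RT-PCR, 6-FAM primer-extension labeling, HpaI digestion and capillary electrophoresis; bidirectional fit versus DMSO baseline.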

[10] = molecular target: Aryl hydrocarbon receptor (Homo sapiens) (UniProt P35869); assay: ATG_Ahr_CIS: Attagene CIS-FACTORIAL HepG2 Assay for human Aryl Hydrocarbon Receptor (Ahr) (AID 2282930); conditions: HepG2 AhR cis-factorial reporter transcription; actives raise or lower the signal
Aryl hydrocarbon receptor (Homo sapiens), sequence (P35869 whole entry, looked up): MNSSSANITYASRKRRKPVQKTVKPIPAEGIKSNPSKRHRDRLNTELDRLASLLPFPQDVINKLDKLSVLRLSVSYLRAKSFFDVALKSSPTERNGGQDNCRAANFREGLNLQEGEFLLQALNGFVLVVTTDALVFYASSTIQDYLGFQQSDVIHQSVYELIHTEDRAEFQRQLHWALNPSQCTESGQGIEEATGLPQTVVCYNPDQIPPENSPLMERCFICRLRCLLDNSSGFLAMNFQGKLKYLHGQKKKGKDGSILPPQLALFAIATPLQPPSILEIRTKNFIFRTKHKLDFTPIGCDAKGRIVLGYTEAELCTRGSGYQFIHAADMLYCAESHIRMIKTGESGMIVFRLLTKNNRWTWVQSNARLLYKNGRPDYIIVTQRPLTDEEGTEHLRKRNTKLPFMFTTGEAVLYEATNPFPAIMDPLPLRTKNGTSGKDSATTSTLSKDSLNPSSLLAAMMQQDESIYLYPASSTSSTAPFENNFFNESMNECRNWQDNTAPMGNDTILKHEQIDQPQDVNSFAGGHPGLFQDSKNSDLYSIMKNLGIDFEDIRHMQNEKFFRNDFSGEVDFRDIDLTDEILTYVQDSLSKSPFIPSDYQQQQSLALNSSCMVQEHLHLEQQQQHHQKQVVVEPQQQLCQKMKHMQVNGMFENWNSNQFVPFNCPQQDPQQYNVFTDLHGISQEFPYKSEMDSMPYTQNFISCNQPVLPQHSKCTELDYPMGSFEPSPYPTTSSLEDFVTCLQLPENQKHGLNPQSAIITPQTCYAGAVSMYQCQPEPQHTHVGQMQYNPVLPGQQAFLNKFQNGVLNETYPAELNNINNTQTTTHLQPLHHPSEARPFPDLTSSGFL
Method in brief: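 Following 24 h of chemical dosing, transfected HepG2 liver cells with cis-driven reporter units were lysed for RNA; reporter mRNA was quantified via RT-PCR and capillary electrophoresis, and responses fitted bidirectionally from DMSO.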

Measured: AC50

O=C1CCCCCN1
not listed: [10]
inactive: all other assays above

Cc1ccc(S(=O)(=O)O)cc1C
not listed: [3]
inactive: all other assays above

CC(=O)OC[C@H]1O[C@@](COC(C)=O)(O[C@H]2O[C@H](COC(C)=O)[C@@H](OC(C)=O)[C@H](OC(C)=O)[C@H]2OC(C)=O)[C@@H](OC(C)=O)[C@@H]1OC(C)=O
active: [10] 53 µM
not listed: [3]
inactive: all other assays above

Nc1nc2ncc(CNc3ccc(C(=O)N[C@@H](CCC(=O)O)C(=O)O)cc3)nc2c(=O)[nH]1
not listed: [10]
inactive: all other assays above

CC[C@H]1OC(=O)[C@H](C)[C@@H](O[C@H]2C[C@@](C)(OC)[C@@H](O)[C@H](C)O2)[C@H](C)[C@@H](O[C@@H]2O[C@H](C)C[C@H](N(C)C)[C@H]2O)[C@](C)(O)C[C@@H](C)C(=O)[C@H](C)[C@@H](O)[C@]1(C)O
not listed: [3]
inactive: all other assays above

Cc1ccc(N)cc1O
not listed: [10]
inactive: all other assays above

CC(C)CC(C)(O)C#CC(C)(O)CC(C)C (stereo not given)
not listed: [3]
inactive: all other assays above

Clc1nc(Cl)c(Cl)c(Cl)c1Cl
not listed: [10]
inactive: all other assays above

O=C1OC(=O)C2C3C=CC(C3)C12 (stereo not given)
not listed: [3]
inactive: all other assays above

O=c1n(CC2CO2)c(=O)n(CC2CO2)c(=O)n1CC1CO1 (stereo not given)
active: [1] 44.5 µM | [2] 75.7 µM | [5] 4.4 µM
not listed: [10]
inactive: all other assays above

CCCCC(CC)COC(=O)c1ccc(C(=O)OCC(CC)CCCC)cc1 (stereo not given)
active: [10] 66 µM
not listed: [3]
inactive: all other assays above

COCCOc1cc2cc(C(=O)NC3CCN(C(C)C)CC3)n(CC(=O)Nc3ccc(Cl)cn3)c2cn1
active: [1] 100 µM | [4] 71.6 µM | [8] 50.4 µM
not listed: [10]
inactive: all other assays above

CCOc1cccc(-n2cc(C(=O)N3CCN(c4cc(C(=O)O)c5ccccc5c4)CC3)nc2-c2ccc(C)cc2)c1
active: [4] 25.1 µM | [5] 18.4 µM | [7] 54.7 µM | [8] 26 µM
not listed: [10]
inactive: all other assays above

Cn1c(=O)c2c(ncn2C)n(C)c1=O
not listed: [3]
inactive: all other assays above

C=CCCCCCCCCC(=O)O
not listed: [10]
inactive: all other assays above

NC(=O)NO
active: [10] 100 µM
not listed: [3]
inactive: all other assays above

COc1ccc(-n2nc(C(F)F)cc2-c2ccc(S(C)=O)cc2)cc1 (stereo not given)
active: [3] 5.24 µM
not listed: [10]
inactive: all other assays above

O=C(NS(=O)(=O)/C=C/c1ccccc1)c1ccc(F)cc1Cl
not listed: [3] | [10]
inactive: all other assays above

CC[C@H]1CC[C@H](NCc2cc3c(cc2OC)[C@H]2C[C@H]2C(=O)N3C)[C@H](c2ccccc2)N1
active: [1] 58.6 µM | [2] 15.9 µM | [6] 55.4 µM
not listed: [3] | [10]
inactive: all other assays above

CC(=O)OCCC(C)C
not listed: [3]
inactive: all other assays above

Nc1cccc(N)c1
not listed: [3]
inactive: all other assays above

CCc1cc(SCc2sc(-c3ccc(C(F)(F)F)cc3)nc2CN2CCN(c3ccc(OC)cc3)CC2)ccc1OCC(=O)O
active: [4] 3.68 µM | [10] 17.4 µM | [7] 18.2 µM | [9] 1.9 µM
not listed: [3]
inactive: all other assays above

CCCCCCCCCCCCc1ccccc1
not listed: [3]
inactive: all other assays above

Cc1[nH]cnc1C[C@H]1CCc2c(C)c3ccccc3n2C1=O
active: [1] 29.7 µM | [4] 42.1 µM | [7] 29.7 µM
not listed: [3] | [10]
inactive: all other assays above

CC(C)=CCCC(C)=CC=O
active: [1] 162 µM | [4] 183 µM | [10] 78.9 µM | [5] 137 µM | [7] 139 µM
inactive: [2] | [6] | [8] | [9]

CC(O)CN(CCN(CC(C)O)CC(C)O)CC(C)O (stereo not given)
not listed: [3] | [10]
inactive: all other assays above

CC1(C)C(=O)N(Br)C(=O)N1Br
not listed: [3] | [10]
inactive: all other assays above

CC(C)(O)c1coc(S(=O)(=O)NC(=O)Nc2c3c(cc4c2CCC4)CCC3)c1
not listed: [3]
inactive: all other assays above

CNCc1ccc(NC(=O)c2c[nH]c3c2C(=O)CCC3)cc1
not listed: [3] | [10]
inactive: all other assays above

Cc1ccc(C)c(O)c1
not listed: [3] | [10]
inactive: all other assays above

COc1cccc(-c2ccc(/C=C\CN3CCCCCC3)cc2Cl)c1
active: [5] 16.2 µM | [7] 17.4 µM
not listed: [3] | [8]
inactive: all other assays above

CC1=CC(=O)CC(C)(C)C1
not listed: [3]
inactive: all other assays above

CCCCCCc1ccc(O)cc1O
active: [4] 44.4 µM
not listed: [3] | [10]
inactive: all other assays above

COC(=O)c1c(Cl)c(Cl)c(C(=O)OC)c(Cl)c1Cl
not listed: [3] | [8]
inactive: all other assays above

C[C@](N)(Cc1ccc(O)c(O)c1)C(=O)O
not listed: [3] | [10]
inactive: all other assays above

O=C(OC[C@H]1O[C@@H](OC(=O)c2cc(O)c(O)c(OC(=O)c3cc(O)c(O)c(O)c3)c2)[C@H](OC(=O)c2cc(O)c(O)c(OC(=O)c3cc(O)c(O)c(O)c3)c2)[C@@H](OC(=O)c2cc(O)c(O)c(OC(=O)c3cc(O)c(O)c(O)c3)c2)[C@@H]1OC(=O)c1cc(O)c(O)c(OC(=O)c2cc(O)c(O)c(O)c2)c1)c1cc(O)c(O)c(OC(=O)c2cc(O)c(O)c(O)c2)c1
not listed: [3] | [10]
inactive: all other assays above

CC[C@H](C)C(=O)O[C@H]1C[C@@H](C)C=C2C=C[C@H](C)[C@H](CC[C@@H]3C[C@@H](O)CC(=O)O3)[C@H]21
active: [4] 52.4 µM
not listed: [3] | [8] | [10]
inactive: all other assays above

O=C(O)c1cccc(N(Cc2cccnc2)c2ccc(OC(F)F)c(OC(F)F)c2)c1
not listed: [3] | [10]
inactive: all other assays above

Nc1ccc(Nc2ccccc2)cc1
not listed: [3] | [10]
inactive: all other assays above

O=C(CCCCCCCCc1cccnc1)N1CCC(C=C(c2ccccc2)c2ccccc2)CC1
active: [1] 14.5 µM | [2] 9.03 µM | [4] 14.4 µM | [10] 0.874 µM | [5] 9.05 µM | [6] 56.3 µM | [7] 3.07 µM | [8] 1.66 µM
inactive: [9]

CCCCCCCCO
active: [8] 25.3 µM
not listed: [3] | [10]
inactive: all other assays above

CC(C)=CCCC(C)CCO (stereo not given)
not listed: [3] | [10]
inactive: all other assays above

On1ccccc1=S
not listed: [3] | [10]
inactive: all other assays above

CN(C)c1ccc(N=NS(=O)(=O)O)cc1
active: [5] 43.8 µM
not listed: [3] | [10]
inactive: all other assays above

CC(C)=CCC/C(C)=C\CO
not listed: [3] | [8] | [10]
inactive: all other assays above

CCCN(C1CCN(C(=O)C2CCNCC2)CC1)[C@@H]1CCc2ccc(OC)cc2C1
active: [4] 68.6 µM | [10] 32.9 µM | [6] 82.6 µM | [7] 53.3 µM
not listed: [3]
inactive: all other assays above

Oc1ccc2c(c1)-c1ccccc1C2
active: [1] 44.4 µM | [2] 74 µM | [4] 1.79 µM | [7] 84.4 µM | [8] 27.5 µM
inactive: [5] | [6] | [9]
